Experimental data: PubChem BioAssay (NCATS)
Records with an inconclusive call do not appear. Active and inactive are the calls of the source. The call rests on the fitted dose curve; in most records, active means well fitted inhibition curve with a large enough effect; inconclusive means small, poorly fitted or top-dose-only effect; inactive means flat fitted curve, though single readings scatter.

What was measured:
CRL-7250 = normal cell line; assay: Cytotoxic Profiling of Annotated Libraries Using Quantitative High-Throughput Screening (AID 1296008); details: Five cell lines viability, CellTiter-Glo ATP luminescence, 48-72 h; max response: active compounds read low; on max response: on the % scale 0 is the no-effect control and ±100 the full control effect
Summary of the method: (§1)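 Cytotoxicity was measured as CellTiter-Glo ATP luminescence, read after 10 min at room temperature. Compound treatment of the cells lasted 48 or 72 hr at 37 degrees Celsius in a qHTS format.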

HEK293 = assay: as above; details: Five cell lines viability, CellTiter-Glo ATP luminescence, 48-72 h; max response: active compounds read low
Summary of the method: as §1

HaCat [1] = assay: as above; details: Five cell lines viability, CellTiter-Glo ATP luminescence, 48-72 h; max response: active compounds read low
Summary of the method: as §1

KB-3-1 = assay: as above; details: Five cell lines viability, CellTiter-Glo ATP luminescence, 48-72 h; max response: active compounds read low
Summary of the method: as §1

NIH3T3 = assay: as above; details: Five cell lines viability, CellTiter-Glo ATP luminescence, 48-72 h; max response: active compounds read low
Summary of the method: as §1

HACAT [2] = assay: qHTS assay to identify novel small-molecules to repurpose for Merkel cell carcinoma treatment (AID 1296009); details: MCC and control cell lines, CellTiter-Glo viability, 72 h; at 44.8 µM (top of the series) unless noted
Summary of the method: (§2)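 Cell viability, measured as CellTiter-Glo luminescence, was normalized between DMSO and no-cell wells. The cells had been exposed to 8- or 11-point compound dilutions for 72 hr at 37 degree celsius.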

HEK293T = assay: as above; details: MCC and control cell lines, CellTiter-Glo viability, 72 h; series mostly up to 44.8 µM
Summary of the method: as §2
Further: nearly all actives have a fitted effect of over 60% in size.

CC(C)(C)c1cc(CN2CCN(CC(O)c3ccc(Cl)cc3)CC2)cc(C(C)(C)C)c1O (stereo unspecified)
inactive: max response (CRL-7250) -1.02% | outcome (HEK293) | outcome (HaCat [1]) | max response (KB-3-1) -8.12% | outcome (NIH3T3) | outcome (HACAT [2]) | Potency (HEK293T)

C/C(=C\CCC(C)(O)c1ccc(C)cc1)C(=O)O (stereo unspecified)
inactive: max response (CRL-7250) -2.36% | outcome (HEK293) | outcome (HaCat [1]) | outcome (KB-3-1) | max response (NIH3T3) 0.595% | outcome (HACAT [2]) | Potency (HEK293T)

CC(=O)OC(CSC1CCC(=O)OC(C)CCC(=O)C1)C(=O)O (stereo unspecified)
inactive: max response (CRL-7250) -6.05% | outcome (HEK293) | outcome (HaCat [1]) | outcome (KB-3-1) | outcome (NIH3T3) | outcome (HACAT [2]) | Potency (HEK293T)

CCOC(=O)[C@H]1O[C@@H]1C(=O)N[C@@H](CC(C)C)C(=O)NCCC(C)C
inactive: outcome (CRL-7250) | outcome (HEK293) | outcome (HaCat [1]) | outcome (KB-3-1) | max response (NIH3T3) -2.92% | outcome (HACAT [2]) | Potency (HEK293T)

CC(C)NC[C@H](O)COc1ccc(CCOCC2CC2)cc1
inactive: max response (CRL-7250) -3.5% | outcome (HEK293) | outcome (HaCat [1]) | outcome (KB-3-1) | outcome (NIH3T3) | outcome (HACAT [2]) | Potency (HEK293T)

CC1(CO)CC2C(O)C(=O)C3(CO)CC3(C)C2C1 (stereo unspecified)
inactive: max response (CRL-7250) -4.66% | outcome (HEK293) | outcome (HaCat [1]) | max response (KB-3-1) 2.2% | outcome (NIH3T3) | outcome (HACAT [2]) | Potency (HEK293T)

C=C1CCC2C(C)(C)CC(=O)CC2(C)C1CCC(C)CCOC(C)=O (stereo unspecified)
inactive: outcome (CRL-7250) | outcome (HEK293) | outcome (HaCat [1]) | max response (KB-3-1) 5.05% | outcome (NIH3T3) | outcome (HACAT [2]) | Potency (HEK293T)

C=C1C[C@]23C[C@H]1CC[C@H]2[C@@]12C=C[C@H](O)[C@@](C)(C(=O)O1)[C@H]2[C@@H]3C(=O)O
inactive: max response (CRL-7250) -5.97% | outcome (HEK293) | outcome (HaCat [1]) | outcome (KB-3-1) | outcome (NIH3T3) | outcome (HACAT [2]) | Potency (HEK293T)

CCC(C)(O)C(O)C(=O)OCc1ccc(O[C@@H]2O[C@H](CO)[C@@H](O)[C@H](O)[C@H]2O)c(OC)c1 (stereo partly specified)
inactive: max response (CRL-7250) 0.769% | outcome (HEK293) | outcome (HaCat [1]) | max response (KB-3-1) 4.31% | outcome (NIH3T3) | outcome (HACAT [2]) inactive [at 17.4 µM] | Potency (HEK293T)

C=CC1C(O[C@@H]2O[C@H](CO)[C@@H](O)[C@H](O)[C@H]2O)OC=C(C(=O)OC)C1CC(=O)O (stereo partly specified)
inactive: outcome (CRL-7250) | outcome (HEK293) | outcome (HaCat [1]) | max response (KB-3-1) 9.2% | max response (NIH3T3) 3.11% | outcome (HACAT [2]) inactive [at 17.4 µM] | Potency (HEK293T)

OC[C@H]1O[C@@H](Oc2cc(O)cc(/C=C/c3ccc(O)cc3)c2)[C@H](O)[C@@H](O)[C@@H]1O
inactive: outcome (CRL-7250) | outcome (HEK293) | outcome (HaCat [1]) | outcome (KB-3-1) | outcome (NIH3T3) | outcome (HACAT [2]) | Potency (HEK293T)

CC1OC(OC2C(C)OC(OC3C(OC(=O)/C=C/c4ccc(O)cc4)C(CO)OC(OC4(COC(=O)/C=C/c5ccc(O)cc5)OC(CO)C(O)C4O)C3OC3OCC(O)(CO)C3O)C(O)C2O)C(O)C(O)C1O (stereo unspecified)
inactive: max response (CRL-7250) -0.0903% | outcome (HEK293) | outcome (HaCat [1]) | max response (KB-3-1) 4.29% | outcome (NIH3T3) | outcome (HACAT [2]) inactive [at 9.27 µM] | outcome (HEK293T) inactive [at 9.27 µM]

C=C1CC2[C@]3(C)C(=C(O)C(=O)[C@@]2(C)[C@]2(C(=O)OC)C(=O)C(C)OC(=O)[C@@]12C)C(C)(C)C(=O)CC3O (stereo partly specified)
inactive: max response (CRL-7250) -4.87% | outcome (HEK293) | outcome (HaCat [1]) | outcome (KB-3-1) | max response (NIH3T3) 0.571% | outcome (HACAT [2]) inactive [at 17.4 µM] | Potency (HEK293T)

Oc1ccc([C@H]2COc3cc(O)ccc3C2)cc1
inactive: outcome (CRL-7250) | outcome (HEK293) | outcome (HaCat [1]) | max response (KB-3-1) 0.946% | max response (NIH3T3) 3.41% | outcome (HACAT [2]) | Potency (HEK293T)

C=C1CCC2C(C)(C)C(O)CCC2(C)C1CCC(C)CCOC(=O)CCC(=O)O (stereo unspecified)
inactive: max response (CRL-7250) -7.27% | outcome (HEK293) | outcome (HaCat [1]) | max response (KB-3-1) 1.36% | max response (NIH3T3) -1.95% | outcome (HACAT [2]) inactive [at 17.4 µM] | Potency (HEK293T)

C/C=C(\C)C(=O)O[C@@H]1CC2[C@@H](CC=C3C[C@@H](O[C@H]4C[C@H](OC)[C@H](O[C@H]5C[C@H](OC)[C@H](O[C@H]6C[C@H](OC)[C@H](O[C@H]7C[C@@H](OC)[C@H](O[C@@H]8O[C@H](CO)[C@@H](O)[C@H](O)[C@H]8O)[C@@H](C)O7)[C@@H](C)O6)[C@@H](C)O5)[C@@H](C)O4)CC[C@@]32C)[C@@]2(O)CC[C@H](C(C)=O)[C@@]12C (stereo partly specified)
inactive: max response (CRL-7250) 2.31% | outcome (HEK293) | outcome (HaCat [1]) | max response (KB-3-1) -8.02% | max response (NIH3T3) 0.771% | outcome (HACAT [2]) inactive [at 9.27 µM] | outcome (HEK293T) inactive [at 9.27 µM]

Cc1cc(C)cc(NC(=O)Cc2ccc(OC(C)(C)C(=O)O)cc2)c1
inactive: max response (CRL-7250) 0.247% | outcome (HEK293) | outcome (HaCat [1]) | outcome (KB-3-1) | max response (NIH3T3) -1.99% | outcome (HACAT [2]) | Potency (HEK293T)

C[C@@H]1O[C@@H](O[C@@H]2[C@@H](O)[C@H](O[C@@H]3[C@@H](O)[C@@H](O)[C@H](O[C@H]4[C@H](OC(=O)[C@]56CCC(C)(C)C[C@H]5C5=CCC7[C@@]8(C)C[C@H](O)[C@H](O[C@@H]9O[C@H](C(=O)O)[C@@H](O)[C@H](O)[C@H]9O)[C@@](C)(CO)C8[C@H](O)C[C@@]7(C)[C@]5(C)CC6)OC[C@H](O)[C@@H]4O)O[C@H]3C)OC[C@H]2O)[C@H](O)[C@H](O)[C@H]1O (stereo partly specified)
inactive: max response (CRL-7250) -17.9% | outcome (HEK293) | outcome (HaCat [1]) | max response (KB-3-1) 2.1% | outcome (NIH3T3) | outcome (HACAT [2]) inactive [at 9.27 µM] | outcome (HEK293T) inactive [at 9.27 µM]
